# Hit rate of the full screen: of about 2,400 compounds, about 2,100 (88%) were called active. So high a share suggests a set chosen from earlier hits. The list is a sample of the results. A number with no mark means an inactive call.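 Rule for the calls: active = inhibition above the average of every tested compound plus 3 SD (cut at about 3.8% in these data); inactive = the rest.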
# Target: Nuclear receptor subfamily 0 group B member 1 (Homo sapiens) (UniProt P51843)
# Experiment: NR0B1 repressor blockers, StAR reporter readout – cell-based, luminescence, HEK293T, full-length DAX-1, SF-1 activated StAR promoter, confirmation (AID 652134);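 note: 0% = DAX-1 cells with DMSO and 100% = no DAX-1 control cells with DMSO; active compounds raise luminescence by relieving repression of the StAR reporter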
# Conditions: HEK293T StAR-promoter luciferase reporter, SF-1/DAX-1 repression; at 6.8 µM; active compounds read high
# Sequence of Nuclear receptor subfamily 0 group B member 1 (Homo sapiens) (P51843 whole entry, looked up): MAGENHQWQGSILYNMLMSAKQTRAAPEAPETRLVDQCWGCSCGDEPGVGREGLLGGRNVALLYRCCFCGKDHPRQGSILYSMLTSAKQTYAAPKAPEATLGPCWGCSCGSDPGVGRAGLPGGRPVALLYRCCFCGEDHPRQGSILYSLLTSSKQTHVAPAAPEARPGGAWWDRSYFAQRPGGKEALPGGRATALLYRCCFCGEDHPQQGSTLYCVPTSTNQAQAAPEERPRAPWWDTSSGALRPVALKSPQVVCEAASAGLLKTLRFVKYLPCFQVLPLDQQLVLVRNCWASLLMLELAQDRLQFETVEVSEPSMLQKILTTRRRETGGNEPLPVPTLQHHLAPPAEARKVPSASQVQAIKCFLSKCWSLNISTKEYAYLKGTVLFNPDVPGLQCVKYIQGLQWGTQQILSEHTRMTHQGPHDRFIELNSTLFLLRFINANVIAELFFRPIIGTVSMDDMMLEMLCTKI
row,Structure (SMILES),inhibition
1,CC(C)Cc1cc(C(=O)NCCc2ccccc2)no1,8.87% (active)
2,CCCOc1ccc(C(=O)NCCc2ccccc2)cc1,11.2% (active)
3,c1ccc(Cc2c(-c3ccco3)nc3c4ccccc4ccn23)cc1,12.1% (active)
4,CC(C)c1ccc(C=NNc2ccc([N+](=O)[O-])cn2)cc1,14.9% (active)
5,O=c1c2c(nc3n1CCCCC3)sc1c(O)cccc12,16.3% (active)
6,O=C(c1cc(-c2cccs2)on1)N1CCCCC1,12.9% (active)
7,Cc1ccc(C(=O)NNC(=O)c2ccc3c(c2)OCCO3)cc1,3.83% (active)
8,CC(=O)Nc1cccc(C(=O)OCC(=O)c2ccc3c(c2)OCO3)c1,14.1% (active)
9,C/C(=N\NC(=O)c1ccccc1F)c1ccccn1,-7.54%
10,CC[C@]1(O)CC2CN(CCc3c([nH]c4ccccc34)[C@@](C(=O)OC)(c3cc4c(cc3OC)N(C=O)[C@H]3[C@@](O)(C(=O)OC)[C@H](OC(C)=O)[C@]5(CC)C=CCN6CC[C@]43[C@@H]65)C2)C1 (some centres not stated),17.7% (active)
11,Fc1ccc2cnc(-c3ccccc3)cc2c1,6.65% (active)
12,O=C(Nc1ccc(Cl)c(Cl)c1)c1ccccc1NC(=O)C1CC=CCC1C(=O)O (configuration not stated),7.46% (active)
13,Cc1ccccc1OCC(=O)Nc1ccc2c(c1)ncn2C,8.73% (active)
14,COC(=O)c1sc(NC(=O)c2ccc(OC)cc2OC)nc1C,13.9% (active)
15,Cc1nn(-c2ccc([N+](=O)[O-])cc2)c(N)c1-c1ccccc1,15.1% (active)
16,Cc1ccnc(NC(=O)CCNS(=O)(=O)c2ccc(C)c(C)c2)c1,14% (active)
17,O=C(Nc1ccc2c(c1)CCC2)c1ccc(Br)s1,15.1% (active)
18,Cc1ccnc(NC(=O)CNC(=O)c2ccccc2)c1,3.68% (active)
19,CCc1ccc(NC(=O)N2CCc3ccccc3C2)cc1,5.01% (active)

row,Structure (SMILES),inhibition
1,CCCNC(=O)C1CC(=O)N(c2ccc(OCc3ccccc3)cc2)C1 (configuration not stated),14.4% (active)
2,Cn1ccnc1SCC(=O)Nc1ccc2c(c1)OCCO2,10.6% (active)
3,Cc1cc(C)c(C)c(S(=O)(=O)N2CCN(C(=O)c3ccc4c(=O)n5c(nc4c3)CCC5)CC2)c1C,0.85%
4,COc1cc(C2c3cc4c(cc3C(O)C3COC(=O)C23)OCO4)cc(OC)c1OC (configuration not stated),19.5% (active)
5,CC(=O)Nc1cccc(-c2csc(Nc3cccc(C)n3)n2)c1,10.7% (active)
6,COC(=O)Nc1nc2ccc(C(=O)C3CC3)cc2[nH]1,17.1% (active)
7,CSCCC(NC(=O)c1ccco1)C(=O)Nc1cc(C)ccn1 (configuration not stated),12.7% (active)
8,CCN(CC(=O)Nc1c(F)cccc1F)C(=O)c1cnc(C)cn1,0.35%
9,O=C(NC(=S)NC1CCCCC1)c1ccc(Cl)cc1,6.95% (active)
10,CCOc1ccc(S(=O)(=O)Nc2cccc(C(=O)NCC3(N4CCCCC4)CCCCC3)c2)cc1,8.51% (active)
11,COc1ccc(CCNC(=O)COC(=O)Cc2ccccc2F)cc1,0.17%
12,C(=N\Nc1ccc2ccccc2n1)/c1ccc2c(c1)OCO2,13.2% (active)
13,COc1ccccc1CCC(=O)OCC(=O)N1CCN(S(=O)(=O)c2ccc(C)cc2C)CC1,1.66%
14,O=C(NCC1(N2CCCCC2)CCCCC1)c1ccc(NS(=O)(=O)c2ccc(F)cc2)cc1,9.71% (active)
15,CCOc1cccc(/C=C/c2ccc3ccccc3n2)c1OC(C)=O,10.4% (active)
16,Cc1cc(OCc2cc(C(=O)NCc3cc(C(C)C)no3)no2)cc(C)c1Cl,6.04% (active)
17,C=CCn1c(SCC(=O)Nc2ccc(NC(C)=O)cc2)nc2sc(C)c(C)c2c1=O,-0.94%
18,CCN(c1ccccc1)S(=O)(=O)c1ccc(OCC(=O)N2CCCC2)cc1,0.88%
19,CCc1ccc2oc(-c3ccc(N)cc3)nc2c1,12.2% (active)

row,Structure (SMILES),inhibition
1,CN1CCN(c2ccc(NC(=O)c3ccc4c(c3)OCCO4)cc2Cl)CC1,6.62% (active)
2,CC(C)c1ccc(Nc2nnc(SCC(=O)c3nnc(-c4ccccc4)o3)s2)cc1,7.92% (active)
3,CN1CCN(C(=O)c2ccc(-c3ccc(Br)cc3)o2)CC1,6.02% (active)
4,COc1ccc(-c2csc(Nc3ccccn3)n2)cc1,12.8% (active)
5,O=C(N/N=C\C1CC=CCC1)c1ccc(Br)o1 (configuration not stated),0.48%
6,Cc1sc(NC(=O)c2ccc3ncsc3c2)c(C(N)=O)c1C,14.4% (active)
7,CC1CCN(C(=O)COC(=O)c2cc(=O)[nH]c3ccccc23)CC1,9.14% (active)
8,COc1cc(OC)c(C(=O)NNC(=O)c2ccc(NS(=O)(=O)c3cccs3)cc2)cc1OC,1.04%
9,O=C(Nc1ncccc1O)c1ccc(S(=O)(=O)N2CCCCCC2)cc1,7.57% (active)
10,CC(C)(C)c1csc(NC2=NS(=O)(=O)c3ccccc32)n1,11.5% (active)
11,CC(C)c1ccc(Nc2ncccc2C#N)cc1,5.79% (active)
12,COc1ccc(CCOC2OC(CO)C(OC(=O)/C=C/c3ccc(O)c(OC)c3)C(O[C@H]3O[C@@H](C)[C@H](O)[C@@H](O)[C@H]3O)C2O)cc1O (some centres not stated),2.5%
13,Cc1ccc(-n2cc3ccc([N+](=O)[O-])cc3n2)cc1,12.1% (active)
14,COc1cc(/C=N/O)ccc1OCc1ccc([N+](=O)[O-])cc1,11.6% (active)
15,O=C(Nc1ccccc1)Nc1nc2ccccc2s1,14.6% (active)
16,Cc1nc2cc(NC(=O)Nc3cccc(F)c3)ccc2n1C,15.5% (active)
17,Nc1ccc(C(=O)Nc2ccccc2N)cc1,94.3% (active)
18,O=C(Nc1ccc2ccccc2c1[N+](=O)[O-])c1ccccc1,8.86% (active)
19,Cc1cccc(NC(=O)/C=C/c2ccc3c(c2)OCO3)n1,13.6% (active)

# From PubChem BioAssay AID652134 (The Scripps Research Institute Molecular Screening Center, 2013)
